# Compound activity (PubChem BioAssay)
# The entries come from a sample that favours hits as a whole.
# HIV RNase H inh: inhibitors of HIV-1 reverse transcriptase RNase H; RT-RNase H RNA/DNA duplex cleavage, fluorescence; inhibition, % at 10 µM; 65,000 compounds, 1.9% hits; AID 565; in the data active = inhibition above about 50%
# RmlCD inh mix: inhibitors of RmlC and RmlD coupled enzymes | RmlC/RmlD coupled enzyme inhibition, 384-well mixture HTS | inhibition, % at 5.5 µM | 110,000 compounds, 0.39% hits | AID 1532; in the data active = inhibition above about 30%, passing the limit was not always enough
# A number is an active result; – = inactive; ? = inconclusive; · = no result given.
SMILES,HIV RNase H inh,RmlCD inh mix
Cn1nc(C(F)(F)F)c(C(=O)Nc2cccc(Cl)c2)c1Cl,·,–
COc1ccc2nc(Nc3nc(CSc4nc5ccccc5s4)cc(=O)[nH]3)nc(C)c2c1,·,–
CCOC(=O)c1ccc2c(c1)C1C=CCC1C(C(=O)O)N2 (configuration not stated),52.4,–
CCCCn1c(O)c(C=NC2CCCCC2N)c(=O)[nH]c1=O (configuration not stated),–,–
CCO[C@@H]1OC(C(=O)N2CCN(Cc3ccccc3)CC2)=C[C@H](c2coc3ccccc3c2=O)[C@H]1CCCO,·,–
CCOC(=O)N1CCC(NC(=O)c2cnn3c(C(F)(F)F)cc(-c4cccc(OC)c4)nc23)CC1,–,121
COc1cccc2cc(-c3nnc(SCC(=O)Nc4cc(C(F)(F)F)ccc4Cl)n3N)oc12,63.7,–
CCC(C)NS(=O)(=O)c1ccc(OC)c(Cl)c1Cl (configuration not stated),·,–
CC(C)c1ccc(C2CC(=O)N3CN(Cc4ccco4)CSC3=C2C#N)cc1 (configuration not stated),59,–
Cn1cc(C(=O)c2ccc(Cl)cc2Cl)cc1C(=O)N/N=C(\N)COc1cccc(C(F)(F)F)c1,·,–
O=c1c2ccccc2sn1-c1ccc(S(=O)(=O)N2CCCCC2)cc1,95.1,–
CCO/N=C(/C)c1c(O)c(C)c(-c2ccccc2)n(-c2ccccc2)c1=O,·,–
CCOC(=O)C1CCN(C(=O)Nc2ccc3nc(-c4ccco4)c(-c4ccco4)nc3c2)CC1,·,–
NC(=O)c1c(NC(=O)c2cccs2)sc2c1CCCCCC2,57.3,–
COc1ccc(C2C(C(C)=O)=C(C)N=c3s/c(=C\c4ccc5c(c4)OCO5)c(=O)n32)c(OC)c1 (configuration not stated),58,–
Cc1cccc(C)c1C(=O)N[C@@H](Cc1ccccc1)C(=O)O,·,–
CCN(CC)c1cc(CS(=O)c2ccccc2)nc(-c2ccccc2)n1 (configuration not stated),·,–
COc1cc(-c2nc3cnccn3c2Nc2ccccc2)ccc1O,–,40
O=C(Nc1sc2c(c1C(=O)O)CCC2)c1cccs1,–,·
O=C(NC(NC(=O)c1ccccc1)c1ccccc1)c1ccccc1,·,–
CCn1cc(/C=N/N=C2\CCC3C4CCc5cc(O)ccc5C4CC[C@]23C)c(C)n1 (some centres not stated),·,–
CCOC(=O)C1=C(C)NC(=O)NC1C(C)C (configuration not stated),·,–
COC(=O)C1(Cc2ccc(O)cc2)OC(=O)C(O)=C1c1ccc(O)cc1 (configuration not stated),·,–
c1ccc(Cc2nnc3sc(C4COc5ccccc5O4)nn23)cc1 (configuration not stated),70,–
CCC(C)Sc1nnc(CSc2nc3nc(C)cc(C)n3n2)o1 (configuration not stated),·,–
SMILES,HIV RNase H inh,RmlCD inh mix
O=C(c1cc2c(ccc3ccccc32)oc1=O)N1CCCC1,·,–
CCn1c(SCC(=O)Nc2nccs2)nnc1-c1cc2cccc(OC)c2o1,–,–
CCCCn1c(SCC(=O)Nc2cc(NC(=O)c3ccco3)ccc2C)nc2ccccc2c1=O,55,–
CCCCCCn1c(O)c(C=NC2CCCCC2N)c(=O)[nH]c1=O (configuration not stated),51,–
Cc1cc(NC(=O)c2ccc3c(c2)C(=O)N(C)C3=O)no1,·,–
O=C(CSc1ccc2nnc(-c3cccnc3)n2n1)NCC1CCCO1 (configuration not stated),–,–
COC(=O)c1ccccc1NC(=O)CSc1nnc(-c2cccc(NC(C)=O)c2)n1C,–,–
CCO/C=C1\C(=O)N(c2ccccc2)C(=O)c2ccccc21,–,186
O=c1[nH]c(=O)n(Cc2ccco2)c2c1C(C(F)(F)F)(C(F)(F)F)N=C(Cc1ccccc1)N2,·,–
CC1CCN(C(=O)CSc2nnc(-c3ccncc3)n2C)CC1,·,–
COC(=O)/C(C#N)=C1/SC=C(C)N1c1ccccc1,–,–
CC1(C)CC(=O)C=C(OC(=O)c2ccc(Cl)cc2)C1,·,–
CCOc1ccc(OCC(=O)Nc2ccc(S(=O)(=O)Nc3cc(C)nc(C)n3)cc2)cc1,52,–
N#C/C(C(=O)c1ccccc1)=C1/SC=C(N)N1c1ccccc1,64,–
CCNC(=O)c1cc2c(=O)n3cccc(C)c3nc2n(Cc2ccc(C)cc2)c1=N,–,83.9
CCN(CC)CC(=O)Nc1ccc(-c2nc3cc(NC(=O)CN(CC)CC)ccc3o2)cc1,–,–
CCCCCCc1cc2cc(-c3nnc(-c4cc(OC)c(OC)c(OC)c4)o3)c(=O)oc2cc1O,·,68.8
CCOc1ccccc1NC(=O)N1CCC(NC(=O)c2ccccc2C)CC1,–,–
CCC(C)OC(=O)C1=C(C)O[C@]23OC(N)=C(C#N)[C@]12C(=O)c1ccccc13 (some centres not stated),·,–
CCSc1nn2c(=O)c3ccccc3nc2s1,·,–
CCCCn1c(SCC(=O)Nc2cccc(OC)c2)nc2ccc(N3CCOCC3)cc2c1=O,50.6,–
C=CCn1c(SCC(=O)NC(=O)NC2CCCC2)nnc1C1CCCCC1,–,–
COc1ccc(N2CCN(Cc3cc(=O)oc4ccc(Cl)cc34)CC2)cc1,–,–
CC1(C)Cc2c(C#N)c(N)sc(=S)c2CS1,62,?
C=CCON1C(=O)c2ccccc2C1=O,·,–
